# Laboratory results from PubChem BioAssay (NCATS).
# Several values for one entry are separate records, joined by “and”; a condition that tells them apart may be missing. Equal entries are not always repeated. Records with an inconclusive call do not appear. Values without a mark were called inactive. Activity calls are given as the source filed them. Calls come from the whole dose curve; as a rule, active = well fitted inhibition curve with a large enough effect; inconclusive = small, poorly fitted or top-dose-only effect; inactive = flat fitted curve, though single readings scatter.
# Key:
# CRL-7250 = normal cell line; test: Cytotoxic Profiling of Annotated Libraries Using Quantitative High-Throughput Screening (AID 1296008); conditions: Five cell lines viability, CellTiter-Glo ATP luminescence, 48-72 h; max response: hits give low values; note: potency is the fitted concentration of half-maximal effect; for max response: % is set by controls: 0 for no effect and ±100 for the full control effect
# Procedure, shortened: (§1)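 Compounds were pin-transferred onto cells and incubated 48 or 72 hr at 37 degree Celsius, 95% humidity. CellTiter-Glo was added, plates sat 10 min at room temperature, then ATP-coupled luminescence was imaged as the viability read-out.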
# HaCat [1] = test: as above; conditions: Five cell lines viability, CellTiter-Glo ATP luminescence, 48-72 h; max response: hits give low values
# Procedure, shortened: as §1
# KB-3-1 = test: as above; conditions: Five cell lines viability, CellTiter-Glo ATP luminescence, 48-72 h; max response: hits give low values
# Procedure, shortened: as §1
# HACAT [2] = test: qHTS assay to identify novel small-molecules to repurpose for Merkel cell carcinoma treatment (AID 1296009); conditions: MCC and control cell lines, CellTiter-Glo viability, 72 h; at 44.8 µM (top of the series) unless noted
# Procedure, shortened: (§2)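 Luminescence from CellTiter-Glo, read 10 min after addition at room temperature, reported viability following a 72 hr, 37 degree celsius treatment with NPC or MIPE compounds in titration; values normalized to plate controls.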
# MCC-13 = test: as above; conditions: MCC and control cell lines, CellTiter-Glo viability, 72 h; series mostly up to 46 µM
# Procedure, shortened: as §2
# NIH3T3 = test: Cytotoxic Profiling of Annotated Libraries Using Quantitative High-Throughput Screening (AID 1296008); conditions: Five cell lines viability, CellTiter-Glo ATP luminescence, 48-72 h; max response: hits give low values; note: potency is the fitted concentration of half-maximal effect; for max response: % is set by controls: 0 for no effect and ±100 for the full control effect
# Procedure, shortened: as §1
# TAB165 = test: qHTS profiling for inhibitors of Plasmodium falciparum proliferation (AID 504749);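 note: 0% = DMSO vehicle and full inhibition = artemisinin control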; conditions: P. falciparum in erythrocytes, SYBR Green DNA, 72 h; series mostly up to 28.7 µM
# Procedure, shortened: (§3)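 Fluorescence of SYBR Green-bound parasite DNA, read at 485/535 nm, served as the growth measure. Infected erythrocytes were cultured with compound 72 h; artemisinin (0.29 uM) and DMSO wells defined the normalization range.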
# W2 = test: as above; conditions: P. falciparum in erythrocytes, SYBR Green DNA, 72 h; series mostly up to 28.7 µM
# Procedure, shortened: as §3
# HEK293T = test: qHTS assay to identify novel small-molecules to repurpose for Merkel cell carcinoma treatment (AID 1296009); conditions: MCC and control cell lines, CellTiter-Glo viability, 72 h; at 44.8 µM (top of the series) unless noted
# Procedure, shortened: as §2
# Note: nearly all actives have a fitted effect of over 60% in size.
structure (smiles),measurement,setting,value
CNc1nc(Nc2ccc(C(=O)N3CCOCC3)cc2OC)ncc1Cl,max response,CRL-7250,2.63% and -2.16%
same,outcome,HaCat [1],inactive
same,max response,KB-3-1,-5.95%
same,outcome,KB-3-1,inactive
same,outcome,HACAT [2],inactive
same,Potency,MCC-13,inactive
CC(=O)O[C@]1(C(C)=O)CC[C@H]2[C@@H]3C=C(Cl)C4=CC(=O)[C@@H]5C[C@H]5[C@]4(C)[C@@H]3CC[C@@]21C,outcome,CRL-7250,inactive
same,max response,HaCat [1],-0.438%
same,outcome,KB-3-1,inactive
same,outcome,NIH3T3,inactive
same,Potency,MCC-13,inactive
COc1cccc(OC)c1-c1cc(C(=O)NC2(C(=O)O)C3CC4CC(C3)CC2C4)nn1-c1ccnc2cc(Cl)ccc12 (stereo not drawn),max response,CRL-7250,-4.21%
same,max response,HaCat [1],-12%
same,outcome,KB-3-1,inactive
same,outcome,NIH3T3,inactive
same,Potency,MCC-13,inactive
COc1cc2c(cc1OC)[C@@H]1Cc3ccc(OC)c(OC)c3CN1CC2,max response,CRL-7250,-7.12%
same,max response,HaCat [1],-3.71%
same,max response,KB-3-1,-25.3%
same,max response,NIH3T3,-3.25%
same,Potency,MCC-13,inactive
COc1cc2c(cc1OC)CC(=O)N(CCCN(C)C[C@H]1Cc3cc(OC)c(OC)cc31)CC2,Potency,TAB165,inactive
same,max response,CRL-7250,4.25%
same,max response,HaCat [1],-15.9%
same,max response,KB-3-1,6.36%
same,max response,NIH3T3,-18.8%
same,Potency,MCC-13,inactive
CCC(=C(CC)c1ccc(O)cc1)c1ccc(O)cc1,max response,CRL-7250,2.3%
same,outcome,HaCat [1],inactive
same,max response,NIH3T3,-12.1%
same,outcome,HACAT [2],inactive
same,Potency,MCC-13,inactive
C[C@@H]1CC=CC=CC=CC=C[C@@H](O[C@@H]2O[C@H](C)[C@@H](O)[C@H](N)[C@H]2O)C[C@@H]2O[C@](O)(C[C@@H](O)C[C@@H]3O[C@@H]3C=CC(=O)O1)C[C@H](O)[C@@H]2C(=O)O,max response,CRL-7250,-2.36%
same,max response,HaCat [1],-1.58%
same,max response,NIH3T3,4.91%
same,Potency,MCC-13,inactive
CCCCC[C@H](O)C=C[C@H]1[C@H](O)CC(=O)[C@H]1CCCCCCC(=O)O,max response,CRL-7250,-0.21%
same,max response,HaCat [1],-1.7%
same,max response,KB-3-1,-2.88%
same,max response,NIH3T3,-0.203%
same,Potency,MCC-13,inactive
CN(C)CCOc1ccc(C(=C(CCCl)c2ccccc2)c2ccccc2)cc1,max response,CRL-7250,-7.14%
same,max response,HaCat [1],-3.54%
same,max response,KB-3-1,7.38%
same,outcome,NIH3T3,inactive
same,Potency,MCC-13,inactive
COc1ccc(CCN(C)CCCOc2ccc(S(=O)(=O)c3[nH]c4ccccc4c3C(C)C)cc2)cc1OC,outcome,CRL-7250,inactive
same,max response,HaCat [1],-8.82%
same,max response,KB-3-1,5.18%
same,Potency,MCC-13,inactive
CO[C@H]1/C=C\O[C@@]2(C)Oc3c(C)c(O)c4c(O)c(c5c(nc6cc(C)ccn65)c4c3C2=O)NC(=O)C(C)=CC=C[C@H](C)[C@H](O)[C@@H](C)[C@@H](O)[C@@H](C)[C@H](OC(C)=O)[C@H]1C,max response,CRL-7250,3.34%
same,max response,HaCat [1],-2.46%
same,max response,KB-3-1,-2.96%
same,max response,NIH3T3,-4.51%
same,Potency,MCC-13,inactive
NCc1c[nH]c(=S)n1[C@H]1CCc2c(F)cc(F)cc2C1,Potency,CRL-7250,16.6 µM (active)
same,outcome,HaCat [1],inactive
same,outcome,HACAT [2],inactive
same,Potency,MCC-13,inactive
N#CC(c1ccc(Cl)cc1)c1c(Cl)cc(-n2ncc(=O)[nH]c2=O)cc1Cl (stereo not drawn),Potency,TAB165,inactive
same,Potency,W2,inactive
same,max response,CRL-7250,-3.43%
same,outcome,HaCat [1],inactive
same,max response,KB-3-1,0.338%
same,max response,NIH3T3,-0.315%
same,outcome,HACAT [2],inactive
same,Potency,MCC-13,inactive
O=C1NC(=O)C(c2cnc3ccccn23)=C1c1cn2c3c(cccc13)CN(C(=O)N1CCOCC1)CC2,Potency,CRL-7250,0.0166 µM (active)
same,max response,HaCat [1],-40.4%
same,max response,NIH3T3,-24.9%
Oc1ccc(C=Cc2cc(O)cc(O)c2)cc1,max response,CRL-7250,-12.2%
same,max response,HaCat [1],-24.3%
same,max response,KB-3-1,-2.23%
same,Potency,MCC-13,inactive
N#Cc1ccc(Oc2ccc3c(c2)COB3O)cc1,outcome,CRL-7250,inactive
same,max response,HaCat [1],-2.09% and 3.76%
same,max response,KB-3-1,-8.17% and -9.93%
same,max response,NIH3T3,-0.632% and -20.3%
same,Potency,MCC-13,inactive
CCNC(=O)[C@H]1O[C@@H](n2cnc3c(N)nc(NCCc4ccc(CCC(=O)O)cc4)nc32)[C@H](O)[C@H]1O,max response,CRL-7250,4.93%
same,max response,HaCat [1],-10.6%
same,max response,KB-3-1,-0.875%
same,outcome,NIH3T3,inactive
same,outcome,HEK293T,inactive
same,Potency,MCC-13,inactive
CCC=CC[C@H]1C(=O)CC[C@@H]1CC(=O)OC,max response,CRL-7250,-0.832%
same,outcome,HaCat [1],inactive
same,outcome,KB-3-1,inactive
same,outcome,HACAT [2],inactive
same,Potency,MCC-13,inactive
CCC(=O)OCC(=O)[C@@]1(OC(=O)CC)[C@@H](C)C[C@@H]2[C@H]3CCC4=CC(=O)C=C[C@]4(C)[C@@]3(F)[C@@H](O)C[C@@]21C,max response,CRL-7250,-3.82%
same,max response,HaCat [1],-0.0521%
same,outcome,KB-3-1,inactive
same,max response,NIH3T3,0.981%
same,Potency,MCC-13,inactive
O=C1Nc2ccc(I)cc2C1=Cc1cc(Br)c(O)c(Br)c1,outcome,CRL-7250,inactive
same,max response,HaCat [1],4.95%
same,max response,KB-3-1,8.65%
same,max response,NIH3T3,-9.84%
same,Potency,MCC-13,inactive
CCC(=C(c1ccc(O)cc1)c1ccc(OCCNC)cc1)c1ccccc1,max response,CRL-7250,-6.43%
same,max response,HaCat [1],-11.9%
same,Potency,MCC-13,inactive
COc1cc(CNC(=O)CCCCC=CC(C)C)ccc1O,max response,CRL-7250,-19.8%
same,max response,HaCat [1],3.92%
same,max response,KB-3-1,-24.7%
same,Potency,NIH3T3,10.5 µM (active)
same,Potency,MCC-13,inactive
